Test results published in PubChem BioAssay (NCI).
Several values for one entry are separate records, joined by “and”; a condition that tells them apart may be missing. Equal entries are not always repeated. This is part of a sample that, as a whole, favours compounds with a hit. Of some 83,000 tested, about 20% had one in any assay.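 In brief: 96-well plates, 48 h treatment, single concentration, percent growth endpoint.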 Activity calls are given as the source filed them. The calls were made as follows: active = growth percent below 10; inactive = the rest.

Each compound was assayed on MCF7 breast (assay: NCI-60 one-dose screen, 48 h (100 = growth as untreated, 0 = no growth, -100 = all killed)). Conditions: 10 µM unless noted.

Compound	growth
C[C@@H]1C[C@@H]2OC(=O)[C@]3(C)[C@H]2[C@@H](OC3(C)O)[C@]2(C)C(=O)C=C[C@@H]12 (some centres not stated)	-67.1% [100 µM] (active) and -81.7% [100 µM] (active)
O=C1c2ccccc2-c2c1c1ccccc1c(=O)n2-c1cccnc1	21.1% [100 µM] (inactive) and 3.24% [100 µM] (active)
CCOc1cc2c(cc1O)C=C[C@@H]1[C@@H]2CC[C@]2(C)[C@@H](O)CC[C@@H]12	-21% [100 µM] (active) and -100% [100 µM] (active)
CCC/C(Cl)=N/OC(=O)Nc1cccc(F)c1	-73.4% [100 µM] (active) and -100% [100 µM] (active)
CCC1OC2(C)CC(C#N)(C#N)C1(C#N)C(=N)O2 (configuration not stated)	39.8% [100 µM] (inactive)
COC(=O)C1=CO[C@@H](OC2OC(CO)C(O)C(O)C2O)[C@H]2[C@@H](C)[C@@H](O)[C@@H](O)[C@@H]12 (some centres not stated)	95.3% [100 µM] (inactive) and 91.8% [100 µM] (inactive)
COC(=O)C(/C(=N/NC(N)=O)C(=O)Nc1ccc(C)cc1)c1nc2ccc([N+](=O)[O-])cc2[nH]c1=O (configuration not stated)	68.7% [100 µM] (inactive) and 41.2% [100 µM] (inactive)
CC(=N/N=C/c1ccccn1)/C(C)=N/N=C(C)/C(C)=N/N=C(C)/C(C)=N/N=C(C)/C(C)=N\N=C\c1ccccn1	84.9% [100 µM] (inactive) and 89.9% [100 µM] (inactive)
COc1cc([C@H]2OC[C@H]3[C@@H]2CO[C@@H]3c2cc(OC)c3c(c2)OCO3)cc(OC)c1OC	18.5% [100 µM] (inactive) and 2.61% [100 µM] (active)
Cc1ccc(/C=N/Nc2nncc3ccccc23)s1	19% [100 µM] (inactive) and 4.27% [100 µM] (active)
CC1=CC(=O)c2ccc(C)cc2C1=O	-70.7% [100 µM] (active) and -100% [100 µM] (active)
CCOC(=O)COc1cc(-c2ccccc2)nc2cc(F)ccc12	49.3% [100 µM] (inactive) and 35.8% [100 µM] (inactive)
COC(=O)C(=O)C(C(=O)C(=O)Nc1ccccc1C(C)=O)c1nc2ccc(C(=O)c3ccccc3)cc2[nH]c1=O (configuration not stated)	25.6% [100 µM] (inactive) and 2.25% [100 µM] (active)
C[C@@H]1CC[C@H]2C(C)(C)[C@H]3C[C@@]12CC[C@@]3(C)O	93.1% [100 µM] (inactive) and -100% [100 µM] (active)
N#C/C=C1\C=CC(O)C(O)C1OC1OC(CO)C(O)C(O)C1O (configuration not stated)	92.7% [100 µM] (inactive) and 74.4% [100 µM] (inactive)
C=C(C)C(=O)OC1CC2(C)OC(=CC2=O)C(C)CC2OC(=O)C(=C)C12 (configuration not stated)	-77.3% [100 µM] (active)
CCCCCCCCOC(=O)C12Oc3ccc(-c4ccc5c(c4O)C(O)=C4C(=O)CC(C)C(O)C4(C(=O)OCCCCCCCC)O5)c(O)c3C(O)=C1C(=O)CC(C)C2O (configuration not stated)	-22.3% [100 µM] (active) and -100% [100 µM] (active)
N#Cc1nc(C(F)(F)F)oc1N	66.3% [100 µM] (inactive) and 98.4% [100 µM] (inactive)
Cc1ccc(OCC2OC(n3cnc4nc(Cl)nc(Cl)c43)CC2Oc2ccc(C)cc2)cc1 (configuration not stated)	0.206% [100 µM] (active) and -99.2% [100 µM] (active)

Compound	growth
CCCCCCSC[C@H](OC(C)=O)[C@@H](OC(C)=O)[C@@H](OC(C)=O)[C@@H](COC(C)=O)OC(C)=O	28.8% [100 µM] (inactive) and 79.7% [100 µM] (inactive)
CCOC(=O)c1cc(C)nc2c1c(=O)n(-c1ccccc1)c(=O)n2CCCCN1CCN(c2ncccn2)CC1	100% [100 µM] (inactive) and 90.8% [100 µM] (inactive)
COc1cc2c(cc1-c1coc3cc(O)ccc3c1=O)OCO2	67.5% [100 µM] (inactive) and 58.5% [100 µM] (inactive)
CCCCCCCCCC(O)CC(=O)c1c(O)cccc1O (configuration not stated)	-63.9% [100 µM] (active) and -46.7% [100 µM] (active)
CC(C)/C(Cl)=N/OC(=O)Nc1cccc(C(F)(F)F)c1	-79.5% [100 µM] (active) and -84.4% [100 µM] (active)
O=C(O)COc1cc(-c2ccccc2F)nc2cc3c(cc12)OCO3	86.4% [100 µM] (inactive) and 58% [100 µM] (inactive)
C=C1C(=O)OC2CC(C)C3(O)CCC(=O)C3(C)CC12 (configuration not stated)	13.7% [100 µM] (inactive) and 3.19% [100 µM] (active)
COc1ccc(/C=C2/NC(=S)N=C2Cl)cc1	82% [100 µM] (inactive) and 75% [100 µM] (inactive)
CC(C)CCCC(C)[C@H]1CC[C@H]2[C@@H]3CC[C@H]4C[C@@H](CCC=C(c5cc(Cl)c(O)c(C(=O)O)c5)c5cc(Cl)c(O)c(C(=O)O)c5)CC[C@]4(C)[C@H]3CC[C@]12C (some centres not stated) (tested in a mixture with another compound)	97.3% [50 µM] (inactive)
CC1=C2NCN(C)N=C2C(C#N)(C#N)C1(C#N)C#N	-60.6% [100 µM] (active) and -73.1% [100 µM] (active)
N#CC1(C#N)C2CCCCC23OC(=N)C1(C#N)C(c1ccccc1)O3 (configuration not stated)	-47% [100 µM] (active)
CC1OC(Oc2c(-c3cc(O)c(O)c(O)c3)oc3cc(O)cc(O)c3c2=O)C(O)C(O)C1O (configuration not stated)	77.9% [100 µM] (inactive) and -43.3% [100 µM] (active)
COC(=O)c1cc(C#N)[nH]c1-c1ccsc1	9.03% [100 µM] (active) and -89.1% [100 µM] (active)
N#CC1(C#N)C2CCCCC23OC(=N)C1(C#N)C(c1ccco1)O3 (configuration not stated)	-54% [100 µM] (active)
C=C(CCC(C(=O)O)C1CCC2(C)C3=C(CCC12C)C1(C)CCC(O)C(C)(C)C1CC3)C(C)C (configuration not stated)	-52.5% [100 µM] (active) and -56.2% [100 µM] (active)
COC(=O)C(=O)C(C(=O)C(=O)Nc1ccccc1OC)c1nc2ccc([N+](=O)[O-])cc2[nH]c1=O (configuration not stated)	43% [100 µM] (inactive) and 41.8% [100 µM] (inactive)
COc1ccc(C2c3cc4c(c(OC)c3CC3OCC(=O)C32)OCO4)cc1OC (configuration not stated)	6.05% [100 µM] (active) and -81% [100 µM] (active)
COc1cc([C@H]2OC[C@@H]3C(c4cc(OC)c5c(c4)OCO5)OC[C@H]23)cc(OC)c1OC (some centres not stated)	67.2% [100 µM] (inactive) and 7.31% [100 µM] (active)
